Hits are enriched below; roughly 27% of the tested compounds scored in any of these assays.
CYP2C19 act = activators of human cytochrome P450 2C19 | P33261 | recombinant CYP2C19, luciferin-H EGE luminescence; hits give high values; 0 = fully inhibited enzyme, 1 = untreated enzyme | AID 1025 | 96,000 tested, under 10 active | activation factor at 5 µM;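 active means activation factor of at least 2 at 5 µM in the primary screen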;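 further: 0 = wells with 2.5 mM tranylcypromine and 1 = vehicle-only wells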
CYP2C19 inh = human CYP2C19 inhibition. 96,000 tested, 21% active. CYP2C19 Supersomes, luciferin-H EGE luminescence, 30 min. inhibition, % at 5 µM;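 active means CYP2C19 inhibition above a set limit at 5 µM in the primary screen, cut at about 50% in these data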;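 further: plate controls were negative control wells for no effect and 2.5 mM tranylcypromine positive control for full effect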
sEH activator = activators of human soluble epoxide hydrolase | 91,000 tested, 0.04% active | activation, % at 2 µM | AID 717 | P34913 | purified human sEH enzymatic activity, activator screen; in the data active means activation above about 37%
Target sequence (P34913 whole entry, looked up): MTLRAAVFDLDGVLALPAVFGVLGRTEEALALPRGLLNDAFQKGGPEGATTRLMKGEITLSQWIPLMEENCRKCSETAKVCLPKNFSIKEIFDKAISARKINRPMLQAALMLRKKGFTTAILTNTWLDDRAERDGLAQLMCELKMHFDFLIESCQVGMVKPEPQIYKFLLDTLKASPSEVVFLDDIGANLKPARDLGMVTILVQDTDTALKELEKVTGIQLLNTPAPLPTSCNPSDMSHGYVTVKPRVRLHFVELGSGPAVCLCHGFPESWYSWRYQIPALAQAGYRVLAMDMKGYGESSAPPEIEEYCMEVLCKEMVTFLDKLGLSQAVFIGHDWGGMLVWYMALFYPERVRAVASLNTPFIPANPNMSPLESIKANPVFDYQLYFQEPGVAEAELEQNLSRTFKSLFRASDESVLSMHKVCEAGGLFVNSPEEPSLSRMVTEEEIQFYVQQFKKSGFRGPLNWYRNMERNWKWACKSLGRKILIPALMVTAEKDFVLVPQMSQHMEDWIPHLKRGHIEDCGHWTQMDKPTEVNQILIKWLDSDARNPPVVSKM
CYP2C9 inh = blocks human cytochrome P450 2C9 | P11712 | CYP2C9 Supersomes, luciferin-H conversion, luminescence | inhibition, % at 5 µM | 96,000 tested, 20% active | AID 777;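 active means blocking of liver enzyme CYP2C9 beyond about 50% at 5 µM, limit read from the data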
CYP2C9 activ = activators of human CYP2C9; activation factor at 5 µM; P11712; 96,000 tested, 1.4% active; recombinant CYP2C9, luciferin-H conversion, luminescence; hits give high values; factor 1 = untreated enzyme, 0 = blocked;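 active means activation factor of 2 or more for CYP2C9 at a 5 µM dose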;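 further: 0 = sulfaphenazole-blocked wells and 1 = vehicle-only wells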
sEH inhibitor = inhibitors of human soluble epoxide hydrolase; recombinant human sEH enzymatic activity assay; 91,000 tested, 0.34% active; AID 707; P34913; inhibition, % at 2 µM; in the data active means inhibition above about 80%
An asterisk follows results filed as active; / = not tested or not shown.

SMILES	CYP2C19 act	CYP2C19 inh	sEH activator	CYP2C9 inh	CYP2C9 activ	sEH inhibitor
Cc1cc2n(n1)C(c1ccccc1Cl)Nc1ccccc1-2 (stereo not drawn)	0.1	86*	-4	75*	0.2	5
CCc1ccccc1NS(=O)(=O)c1cc(C)ccc1OC	0.2	84*	9	54*	0.5	-5
Cc1ccnc(NC(=O)CCC(=O)N(CC(=O)NC2CCCCC2)Cc2ccc3c(c2)OCO3)c1	0.4	56*	/	76*	0.2	/
S=C(c1ccc(-c2cc(Cl)ccc2Cl)o1)N1CCOCC1	0.7	32	/	-82	1.8	/
CCN(Cc1ccccc1)CC(O)COc1ccccc1 (stereo not drawn)	0.6	44	-2	12	0.9	0
Cc1ccccc1N(CC(=O)N/N=C/c1cc(C)n(-c2ccccc2C)c1C)S(C)(=O)=O	0.9	10	-6	58*	0.4	8
CC(CC(=O)Nc1ccc2c(c1)OCCO2)c1ccccc1 (stereo not drawn)	0.5	52*	-20	42	0.6	22
CC1=C(C(=O)Nc2ccccc2)C(c2ccc(C)o2)N2C(=O)CSC2=N1 (stereo not drawn)	0.4	64*	5	46	0.5	-4
COc1ccc(-c2noc(CCC(=O)N3CCN(c4cc(C)ccc4C)CC3)n2)cc1	0.4	65*	4	78*	0.2	-2
C/C(N)=C(/C#N)C(=O)COC(=O)c1ccc(C)c(S(=O)(=O)N2CCCCC2)c1	0.2	81*	2	62*	0.4	1
Cn1c(SCc2ccc(C(=O)Nc3nccs3)cc2)nnc1-c1ccccc1	0.7	32	15	68*	0.3	-12
O=C(CNC(=O)c1ccco1)OCC(=O)c1cccc2ccccc12	0.9	5	0	-91	1.9	-2
CCOC(=O)N1CCN(c2c(N3CCc4ccccc43)c(=O)c2=O)CC1	0.6	42	/	15	0.9	/
COc1ccc(-n2c(N)c(C(=O)NCc3ccco3)c3nc4ccccc4nc32)cc1	0.9	6	10	18	0.8	-9
CC1CCN(c2ccc(C(=O)NCCc3ccccc3)cn2)CC1	0.9	11	/	67*	0.3	/
COc1ccc(COn2c(=O)c(C)[n+]([O-])c3ccccc32)cc1OC	0.5	52*	17	74*	0.3	-20
CCCCC(=O)Nc1sc2c(c1C(N)=O)CCC2	0.5	47	-21	77*	0.2	20
N#Cc1c(-c2cccs2)nc(SCC(=O)c2cccs2)[nH]c1=O	0.7	34	8	98*	0	-8
CCOC(=O)/C=C1\SCC(=O)N1Cc1nnc(-c2ccccc2Br)o1	0.2	76*	11	72*	0.3	-13
CN(C)c1c([N+](=O)[O-])ncn1C	0.9	14	6	9	0.9	-12
CCCCOc1ccccc1NC(=O)c1ccc(=O)[nH]c1	1.1	-7	22	-9	1.1	-24
Nn1c(SCC(=O)N2CCN(S(=O)(=O)c3ccc(Cl)cc3)CC2)nnc1-c1cccs1	0.6	36	8	50*	0.5	-8
CCOC(=O)c1sc(NC(=O)C2CCCO2)c(C(=O)OCC)c1C (stereo not drawn)	0.9	6	/	17	0.8	/
O=S(=O)(c1ccc(NCC2CCCCC2)nc1)N1CCOCC1	0.9	10	0	17	0.8	3
CN(C)c1nc2c(c(=O)[nH]c(=O)n2C)n1Cc1ccccc1Br	0.6	44	16	20	0.8	-14
SMILES	CYP2C19 act	CYP2C19 inh	sEH activator	CYP2C9 inh	CYP2C9 activ	sEH inhibitor
CCOC(=O)c1sc(N)c(C#N)c1CSc1nc2ccc(OCC)cc2[nH]1	0.1	93*	/	97*	0	/
O=C(NCCCN1CCOCC1)C(Sc1ccccc1)c1ccccc1 (stereo not drawn)	0.7	34	6	-9	1.1	-3
Cc1ccc(CNC(=O)c2ccc(CN3CCOCC3)cc2)cc1	1.1	-15	/	1	1	/
Cc1ccc(C(=O)Nc2ncc3c(n2)CC(c2ccco2)CC3=O)cc1 (stereo not drawn)	0.9	13	-11	7	0.9	11
O=C(Nc1cnc2sccn2c1=O)c1ccc(Cl)cc1Cl	0.9	7	-1	-58	1.6	-1
CCOC(=O)C1=C(Cc2ccc(F)cc2)C(=O)c2ccccc2C1=O	0.1	87*	-5	42	0.6	2
Cc1nnc(SCCC(=O)Nc2nc(-c3ccccc3)ns2)s1	0.5	53*	-2	40	0.6	4
ONC=Nc1cccc2nonc12	1	2	-4	6	0.9	4
COc1ccc(-c2cnc(SCC(=O)Nc3nc(C(C)(C)C)cs3)n2Cc2ccco2)cc1	/	/	-4	/	/	7
O=C(NCc1cccs1)c1ccc(Cl)s1	0.5	54*	0	6	0.9	1
CC(=O)N1CCC2(CC1)CC(=O)c1cc(OCC(=O)NCc3ccco3)ccc1O2	0.9	7	0	-31	1.3	-2
CCCCN(C(=O)Cc1cccs1)c1nnc(-c2cccnc2)s1	/	/	-8	/	/	10
O=C(CSc1ncn(-c2ccccc2)n1)c1cccs1	0.1	94*	14	71*	0.3	-18
COc1ccc2nc(Nc3nc(C)c(CCC(C)C)c(=O)[nH]3)nc(C)c2c1	0.4	60*	1	58*	0.4	2
CC(=C1C2C=CC1C1C(=O)NC(=O)C21)c1ccccc1 (stereo not drawn)	0.2	79*	11	-18	1.2	-11
CC(N=c1ccccn1C(=O)Nc1ccc(Cl)cc1)c1ccco1 (stereo not drawn)	0.6	40	-50	22	0.8	49
CCOC(=O)CCCc1c[nH]c2ccccc12	0.7	32	-7	33	0.7	6
CCn1c2ccccc2c2cc(/C=N/NC(=O)c3ccccc3)ccc21	0.3	73*	-28	8	0.9	29
COCCCNc1oc(-c2ccccc2F)nc1C#N	0.3	66*	-9	58*	0.4	6
COc1ccc(N2CCN(C(=O)CCNS(=O)(=O)c3cccs3)CC2)cc1	1.1	-6	2	12	0.9	-4
O=C(NCCNc1ccc([N+](=O)[O-])cc1C(F)(F)F)c1ccccc1F	0.1	92*	-2	-6	1.1	6
COc1ccc2oc(=O)c(C(=O)N3c4ccccc4CC3C)cc2c1 (stereo not drawn)	0.8	20	5	68*	0.3	-7
CCS(=O)(=O)NCc1csc(-c2ccccc2)n1	0.3	70*	/	0	1	/
O=C(CN(Cc1ccc(F)cc1)C(=O)CCC(=O)Nc1ccccn1)NCc1ccco1	0.7	31	-43	31	0.7	42
Cc1ccc(S(=O)(=O)CCc2nc3ccccc3s2)cc1	/	/	0	/	/	4
COc1ccccc1N(C(C)=O)c1nc(C)cc(C)c1C#N	/	/	1	/	/	2
CCn1c(=S)ccc2ccc(OC)cc21	0.4	64*	6	28	0.7	-2
CCN(CC)S(=O)(=O)c1ccc2oc(C(=O)O)c(C)c2c1	1	-4	0	77*	0.2	-4
Cc1ccc(OCCCN2CCCC2)c(C)c1	0.8	16	3	2	1	-6

Screening results deposited in PubChem BioAssay by several laboratories.
